Laboratory results from PubChem BioAssay (NCI).
This is part of a sample that, as a whole, favours compounds with a hit. Of some 79,000 tested, about 15% had one in any assay. Cut-off read from the data, not from the text of the source: active = growth inhibition above about 70%; inactive = the rest.

Legend:
[1] = NCI Yeast Anticancer Drug Screen. Data for the rad50 strain (AID 155);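 note: 0% = growth of vehicle-only cultures of the same strain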; details: S. cerevisiae rad50 strain growth inhibition, stronger effect = higher value; at 50.0 µM unless noted
How it was run: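 Genetically altered yeast (DNA repair pathway); compound treatment; growth inhibition vs vehicle ctrl.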

[2] = NCI Yeast Anticancer Drug Screen. Data for the mec2-1 strain (AID 157); details: S. cerevisiae mec2-1 strain, stronger effect = higher value; at 50.0 µM unless noted
How it was run: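 Readout is yeast growth inhibition, normalised to vehicle-treated controls, in the mec2-1 strain exposed to compound.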

[3] = NCI Yeast Anticancer Drug Screen. Data for the sgs1 mgt1 strain (AID 161);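 note: 0% = growth of cultures given vehicle only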; details: S. cerevisiae sgs1 mgt1 strain, stronger effect = higher value; at 50.0 µM unless noted
How it was run: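 This yeast growth screen uses a strain with defined DNA-repair lesions; compound-treated growth is compared with vehicle-treated growth.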

[4] = NCI Yeast Anticancer Drug Screen. Data for the cln2 rad14 strain (AID 165);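 note: 0% = growth equal to vehicle treated cultures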; details: S. cerevisiae cln2 rad14 strain, stronger effect = higher value; at 50.0 µM unless noted
How it was run: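 Relative to vehicle controls, growth inhibition of compound-treated cln2 rad14 yeast was recorded.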

[5] = NCI Yeast Anticancer Drug Screen. Data for the bub3 strain (AID 167); details: S. cerevisiae bub3 mutant strain, stronger effect = higher value; at 50.0 µM unless noted
How it was run: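 Yeast carrying a defined mutation is treated with each compound, and growth is compared with that of vehicle-exposed cells to give inhibition.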

[6] = NCI Yeast Anticancer Drug Screen. Data for the mlh1 rad18 strain (AID 175); details: S. cerevisiae mlh1 rad18 strain growth inhibition, stronger effect = higher value; at 50.0 µM unless noted
How it was run: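 Test agents were incubated with a yeast strain of defined genotype (DNA damage repair defect). Inhibition of growth was derived by comparison with vehicle-exposed cultures.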

Measured: growth inhibition

CCN(CC)CCNC(=O)c1ccc(I)cc1
inactive: [1] -43.4% | [2] -14.8% | [3] -0.9% | [4] -25.6% | [5] -4.35% | [6] -30.9%

CCCCC(C(=O)O)N(C)C (stereo not given)
inactive: [1] -15.9% | [2] -11.3% | [3] -5.8% | [4] -0.5% | [5] 2.4% | [6] -20.4%

CCN(CC)CC(C)O (stereo not given)
inactive: [1] 39.7% | [2] 13.2% | [3] 21% | [4] -26.9% | [5] -9.45% | [6] 30.6%

CC1=CC(C)(C)[C@H]2O[C@@]3(O)C[C@]4(C)[C@H]5C[C@@](C(C)C)(O[C@H]4c4ccoc4)O[C@H]4[C@]5(C3)O[C@@]1(O)[C@]24O
inactive: [1] 5.2% | [2] 0.45% | [3] -11.9% | [4] -14.8% | [5] -13.4% | [6] -3.5%

Nn1c(-c2ccccc2)nc2ccc(Br)cc2c1=O
inactive: [1] 0.95% | [2] 7.55% | [3] 18.5% | [4] 24.8% | [5] 7.95% | [6] 43.5%

CC1NC(=O)OC12CCCCC2 (stereo not given)
inactive: [1] 16.4% | [2] -3.55% | [3] -2.95% | [4] -27.6% | [5] -7.5% | [6] -30.4%

Oc1ccc(/C=C\c2cnccn2)cc1
inactive: [1] 27.6% | [2] 7.3% | [3] 0.45% | [4] 5.55% | [5] 30.8% | [6] 7.6%

O=C1CN(CCc2ccccc2)CC(=O)N2C(c3ccccc3)CCCN12 (stereo not given)
inactive: [1] 62.7% | [2] 38.5% | [3] 65.2% | [4] 42.2% | [5] 52% | [6] 43.4%

C/C(=N\NS(=O)(=O)c1c(C)cc(C)cc1C)c1ccc[n+]([O-])n1
inactive: [1] 3.95% | [2] 0.2% | [3] -8.4% | [4] 15.1% | [5] -12.8% | [6] -6.7%

FC(F)(F)c1ccc(C2=CCCCC2)cc1
inactive: [1] 24.1% | [2] 6.45% | [3] 4.45% | [4] 24.5% | [5] -18.6% | [6] 13.2%

C=C1C(=O)OC2CC(C)C(/C=C/C(C)=O)=CCC12 (stereo not given)
inactive: [1] -7.45% | [2] -7.6% | [3] -19.9% | [4] -12.5% | [5] -43% | [6] -99.8%

N#C/C(=C/NC(N)=S)C(N)=O
inactive: [1] -25.6% | [2] 10.3% | [3] -16.4% | [4] 14.6% | [5] -27.1% | [6] 20.7%

N#Cc1[nH]c(=O)n(-c2ccccc2)c1N
inactive: [1] -40.2% | [2] -57.8% | [3] -60.2% | [4] -22.4% | [5] -17.2% | [6] -37%

S=C(NC1CCCCC1)SSSSC(=S)NC1CCCCC1
inactive: [1] 15.7% | [2] 5% | [3] 22.2% | [4] 9.55% | [5] 13.9% | [6] 20.2%

Cc1cccc(-c2cc3ccccc3c(Cl)n2)n1
inactive: [1] -4% | [2] -23.1% | [3] 10.8% | [4] -0.6% | [5] 7.6% | [6] 7.7%

Cc1cc2ccccc2c[n+]1CC(O)C[n+]1cc2ccccc2cc1C
inactive: [1] -18.9% | [2] -31.1% | [3] -36.4% | [4] -27.7% | [5] -45% | [6] -0.8%

Cc1ccc(OCCC(=O)O)cc1
inactive: [1] 6.9% | [2] -6.15% | [3] -11.2% | [4] -63.5% | [5] -26.6% | [6] -1.65%

Cn1c(Nc2ccccc2)c(C=Nc2ccccc2)c(=O)n(C)c1=O
inactive: [1] -2.15% | [2] 3.45% | [3] -7.85% | [4] 7.55% | [5] -22.6% | [6] -0.9%

CSC(SC)c1cc(C)no1
inactive: [1] -11.3% | [2] 12.2% | [3] -7.45% | [4] 34.6% | [5] -10.2% | [6] -9.15%

COc1cc(C)c(C)c(OC(=O)c2c(C)c(C)c(OC)c(C)c2OC)c1C
inactive: [1] 10.3% | [2] -17.1% | [3] 11.3% | [4] 8.9% | [5] 23.6% | [6] 16.1%
